Data as given in PubChem BioAssay AID2546 (National Center for Advancing Translational Sciences (NCATS), 2010).
Out of some 310,000 compounds screened, about 11,000 (3.5%) were called active. Inconclusive results (about 8%) are left out. Calls follow the shape of the dose curve; as a rule, active = well fitted inhibition curve with a large enough effect; inconclusive = small, poorly fitted or top-dose-only effect, or effect the other way; inactive = flat fitted curve, though single readings scatter. Many of the other results were omitted from the sample, so actives are more common in it than they were.

Assay: VP16 counterscreen qHTS for inhibitors of ROR gamma transcriptional activity;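 also: Gal4-VP16 expression switched on by copper sulfate through the metallothionein promoter; nearly all actives have a fitted effect of over 50% in size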
Settings: Drosophila S2 Gal4-VP16 UAS-luciferase, luminescence, 20 h; series mostly up to 53.6 µM; activity, negative = inhibition: at the top concentration
% is scaled to controls: 0 for no effect and ±100 for the full control effect; potency is read from the fitted curve at half-maximal effect.

Structure (SMILES) | Potency | activity, negative = inhibition
Cn1c(C(=O)N2CCCC(C(=O)NCc3ccccc3)C2)cc2sccc21 (stereo not drawn) | – | 0.53% (inactive)
Cn1cc(/C=C/c2nc3ccccc3c(=O)n2-c2cccc([N+](=O)[O-])c2)c2ccccc21 | – | -2.78% (inactive)
O=C(O)CCC(=O)Nc1ccc(OCC2CCCO2)cc1 (stereo not drawn) | – | 2.4% (inactive)
CS(=O)(=O)c1sc(C(=O)NC(=S)Nc2ccc(OC(F)(F)F)cc2)c2c1C=CCC2 | 11.2 µM (active) | –
CCc1ccc(C(=O)NC(=S)Nc2ccccc2N2CCOCC2)cc1 | 3.16 µM (active) | –
Cc1cccc(C(=O)Nc2ccc(Oc3cnccn3)cc2)c1 | – | 18.6% (inactive)
CCC(=O)NCCc1nc2ccccc2n1CC | – | -3.17% (inactive)
CCOc1ccc2c(c1)C(c1ccc(C)cc1)=NNC(c1ccc(C)cc1)=N2 | 15.8 µM (active) | –
O=[N+]([O-])c1ccccc1/C=N/n1c(COc2ccccc2)n[nH]c1=S | – | 4.97% (inactive)
O=C(c1cc2ccccc2o1)N1CCN(c2cccc(C(F)(F)F)c2)CC1 | – | -18.6% (inactive)
O=C1c2cccc3c([N+](=O)[O-])ccc(c23)C(=O)N1CC1CCCO1 (stereo not drawn) | 5.62 µM (active) | –
CCOc1ccc(-c2noc(CCC(=O)NC3CCCC3)n2)cc1OC | – | 6.06% (inactive)
Brc1ccc(-c2noc(-c3ccccc3)n2)o1 | – | -15.6% (inactive)
CCC(=O)N(CCc1ccccc1)Cc1cc2cc(C)ccc2[nH]c1=O | – | -0.886% (inactive)
Cc1onc(-c2c(Cl)cccc2Cl)c1C(=O)NNC(=O)c1c(-c2c(Cl)cccc2Cl)noc1C | – | 4.2% (inactive)
O=[N+]([O-])c1ccc2nc(-c3ccccn3)[nH]c2c1 | 6.31 µM (active) | –
COc1cc2cc(C(=O)N/N=C/c3cccc(OC)c3OC)[nH]c2cc1OC | – | 6.33% (inactive)
O=C(NC1CCCC1)C(c1c(F)cccc1Cl)N(C(=O)c1csnn1)C1CC1 (stereo not drawn) | – | 2.27% (inactive)
CCc1ccccc1NC(=O)c1ccc2snnc2c1 | – | 1.19% (inactive)
Cc1ccccc1CN1CCNC(=O)C1CC(=O)NCCC1=CCCCC1 (stereo not drawn) | – | 1.67% (inactive)
O=C(Nc1ccc(Br)cc1)c1cc(S(=O)(=O)Nc2ccccn2)ccc1Cl | – | -5.39% (inactive)
CC(=N\NC(=O)c1cc(Br)ccc1O)/C(=N/O)C(=O)Nc1ccccc1 | 11.2 µM (active) | –
COc1cc(C(=O)NCc2ccncc2)cc(Br)c1OCc1ccccc1 | – | -1.79% (inactive)

Structure (SMILES) | Potency | activity, negative = inhibition
Cc1cc(N/N=C/c2ccccc2F)c2ccccc2n1 | – | 21.9% (inactive)
Cc1cccc(NC(=O)Nc2nnc(-c3ccccc3)o2)c1 | – | 7.84% (inactive)
Cc1cc(-c2n[nH]c(=S)n2/N=C/C(Br)=C/c2ccccc2)n[nH]1 | 11.2 µM (active) | –
CN(C)S(=O)(=O)c1cccc(NC(=S)NCc2ccc3c(c2)OCO3)c1 | – | 0.712% (inactive)
COCCN1CCN(C(=O)c2cc(COc3ccc(F)cc3Cl)on2)CC1 | – | -13.8% (inactive)
Cc1ccc(CC2S/C(=C(/C#N)C(=O)N3CCOCC3)N(c3ccccc3)C2=O)cc1 (stereo not drawn) | – | -4.04% (inactive)
CC(C)[C@H](NC(=O)N1CCn2c1nc1ccccc12)C(=O)NCCc1ccccc1 | – | 0% (inactive)
CCOC(=O)N1CCC(N2Cc3cccc(C(=O)Nc4ccc(S(=O)(=O)N(CC)CC)cc4)c3C2=O)CC1 | – | -6.58% (inactive)
C/C(=N\NC(=S)NC1CCCCC1)c1ccc(C)o1 | 3.55 µM (active) | –
CC(NC(=O)C(=O)NN=C1CCC(C(C)(C)C)CC1)c1ccccc1 (stereo not drawn) | – | 2.98% (inactive)
CCOc1ccc(N2C(=O)CC(N(O)c3ccccc3)C2=O)cc1 (stereo not drawn) | – | 2.07% (inactive)
CC(=O)c1ccc(N2CCN(C(=O)CCNC(=O)Cn3ccc4ccccc4c3=O)CC2)cc1 | – | 2.36% (inactive)
COc1ccc2nc(C)cc(Nc3cccc(C(=O)O)c3)c2c1 | – | -0.583% (inactive)
CCCCNC(=O)C(=O)c1ccccc1NC(C)=O | – | -3.25% (inactive)
O=C(Nc1ccc2c(c1)OCCO2)c1ccc(Cl)c(S(=O)(=O)N2CCCCC2)c1 | – | 0.74% (inactive)
CCOc1cccc(/C=N/NC(=S)NCCN2CCOCC2)c1O | 2.24 µM (active) | –
Cc1ccc(-c2csc(NC3OC(=O)c4ccccc43)n2)cc1 (stereo not drawn) | – | 1.68% (inactive)
O=C(Nc1ccc2nc3n(c(=O)c2c1)CCCCC3)c1ccccc1Cl | – | -19.2% (inactive)
COc1ccc(-c2cc(=O)oc3cc(OC(C)C(=O)Nc4ccc(CN5CCOCC5)cc4)ccc23)cc1 (stereo not drawn) | – | -8.27% (inactive)
CCOC(=O)/C(=C\c1ccc([N+](=O)[O-])cc1)C(=O)c1cc(C(C)=O)c(Nc2ccccc2)s1 | 5.62 µM (active) | –
Cc1ccc(S(=O)(=O)N2CCOCC2)cc1C(=O)NC(=S)N(Cc1ccccc1)C(C)C | 3.98 µM (active) | –
CC(=O)c1c(-c2ccccc2)c2ccccc2[nH]c1=O | – | -12.5% (inactive)
Cc1ccc(S(=O)(=O)c2nc(-c3cccs3)oc2NCc2cccnc2)cc1 | – | 3.93% (inactive)

Structure (SMILES) | Potency | activity, negative = inhibition
Cn1cccc1/C=N/NC(=O)CNc1cccc2ccccc12 | – | -5.21% (inactive)
COc1cccc(N(CC(=O)NCc2ccccc2)C(=O)CCC(=O)Nc2nccs2)c1 | – | 3.14% (inactive)
CCN(CC)S(=O)(=O)c1ccc(C(=O)N2CCN(C3=NS(=O)(=O)c4ccccc43)CC2)cc1 | – | -3.34% (inactive)
Cc1c(C)c2c(OCC(=O)NCCCO)cc3c(c2oc1=O)CCC(C)(C)O3 | – | 4.21% (inactive)
O=C(Nc1cccc(Cl)c1Cl)c1ccccc1NC(=O)C1CC=CCC1C(=O)O (stereo not drawn) | – | -0.224% (inactive)
O=C(COC(=O)c1cccs1)NCc1cccs1 | – | 28.5% (inactive)
O=C(NC(=S)Nc1ccc(NC(=O)c2cccs2)cc1)c1ccc([N+](=O)[O-])cc1 | – | -16.7% (inactive)
O=C(CSc1ncn[nH]1)Nc1nsc(-c2ccccc2)n1 | – | 3.14% (inactive)
O=C(Nc1ccc(Cl)cn1)Nc1cccs1 | 14.1 µM (active) | –
COC(=O)c1cc(S(=O)(=O)Nc2ccc(C)c(F)c2)c[nH]1 | – | 6.68% (inactive)
O=C(Nc1cccnc1)c1cccc(S(=O)(=O)N2CCCC2)c1 | – | 20.1% (inactive)
OC(c1nc2ccccc2[nH]1)C(O)C(O)C(O)c1nc2ccccc2[nH]1 (stereo not drawn) | – | -6.56% (inactive)
COc1cccc(NC(=O)CC2C(=O)NCCN2C(=S)Nc2ccc(F)cc2)c1 (stereo not drawn) | – | 1.84% (inactive)
O=C(O)CSCC(=O)Nc1cccc(C(F)(F)F)c1 | – | 10.4% (inactive)
COc1cc(NS(=O)(=O)c2ccc(NC(=S)NC(=O)c3ccccc3)cc2)nc(OC)n1 | – | 10.4% (inactive)
COC(=O)[C@H](C)NC(=O)Nc1ccc(OC(F)(F)F)cc1 | – | 5.72% (inactive)
COc1cccc(NC(=O)c2ccccc2N(Cc2ccccc2)S(C)(=O)=O)c1 | – | -0.142% (inactive)
COc1cccc(-c2coc3cc4oc(=O)c(CC(=O)O)c(C)c4cc23)c1 | – | -10.5% (inactive)
CS(=O)(=O)Nc1cccc(C2=NN(C(=O)c3cccc(F)c3)C(c3cccs3)C2)c1 (stereo not drawn) | – | 8.13% (inactive)
Nc1nc(CC(=O)CSc2ccc(Cl)cc2)nc(Nc2ccc(F)cc2)n1 | 12.6 µM (active) | –
COc1ccc(/C=N/NC(=O)Nc2ccc3nsnc3c2)c(OC)c1 | – | -18.8% (inactive)
CCSc1nc2sc3c(c2c(=O)[nH]1)CC(C)(C)OC3 | – | 1.94% (inactive)
